Experiment [1] in a line: qHTS assay to identify small molecule agonists of the estrogen receptor alpha (ER-alpha) signaling pathway in the presence of an antagonist - cell viability counter screen (AID 1259386).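 Further: cells exposed to compounds for 22 h at 37 °C before the viability read; nearly all actives have a fitted effect of over 30% in size.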 Further: potency means the concentration at half of the fitted maximal effect. The method, boiled down:
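VM7Luc4E2 cells (endogenous full-length ER-alpha, 4×ERE-luciferase) were held 5 days in phenol red-free medium with 10% charcoal-stripped FBS, plated, then given 10.0nM ICI-182,780 and compounds at 15 concentrations for 22hr at 37C; viability read by CellTiter-Fluor fluorescence.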

For experiment [2], the target named is Progesterone receptor (Homo sapiens) (UniProt P06401). The experiment can be described thus: qHTS assay to identify small molecule agonists of the progesterone receptor (PR) signaling pathway (AID 1346784; calls by dose curve; further: nearly all actives have a fitted effect of over 30% in size). The method, boiled down: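 PR-UAS-bla HEK 293T cells (beta-lactamase reporter under UAS) in 2% charcoal-stripped FBS, dosed with 23 nL compound after 6 hr, incubated 16hr at 37C. LiveBLAzer B/G FRET substrate added, fluorescence read after 2 hours.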

Experiment [3] has the same target. The experiment can be described thus: qHTS assay to identify small molecule antagonists of the progesterone receptor (PR) signaling pathway (AID 1346795; active means well fitted inhibition curve with a large enough effect in the signal ratio in the repeat runs, not every such curve was filed as active; the % refers to the signal ratio; further: potency means the concentration at half of the fitted maximal effect). The method, boiled down: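 PR-UAS-bla HEK293T cells with beta-lactamase reporter under UAS control, in 2% charcoal-stripped FBS, treated with compounds plus 1 nM promegestone (R5020, final) for 16 hr at 37C. Read-out: FRET beta-lactamase substrate fluorescence after 2 hr at room temperature.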

Experiment [4] in a line: qHTS assay to identify small molecule antagonists of the progesterone receptor (PR) signaling pathway - cell viability counter screen (AID 1346798). Further: nearly all actives have a fitted effect of over 50% in size. Further: potency means the concentration at half of the fitted maximal effect. Summed up:
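PR-UAS-bla HEK293T cells, 3,000/well in 2% charcoal-stripped FBS medium, dosed with compounds plus R5020 agonist and incubated 16 h at 37C. Viability then measured in the same wells by CellTiter-Glo luminescence after 30 min at RT.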

Experiment [5] is described as follows: qHTS assay to identify small molecule antagonists of the TGF-beta/Smad signaling pathway - cell viability counter screen (AID 1346824). Further: nearly all actives have a fitted effect of over 50% in size. Further: potency means the concentration at half of the fitted maximal effect. Summed up: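 SBE-bla HEK 293T cells, incubated overnight, then compound plus 0.25 ng/mL TGF-beta1 (stock added) for 5 hr at 37 C. Viability was read in the same wells by CellTiter-Glo luminescence after 30 min at room temperature.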

Experiment [6] can be described thus: qHTS assay to identify small molecule agonists of the TGF-beta/Smad signaling pathway - cell viability counter screen (AID 1346829). Further: nearly all actives have a fitted effect of over 45% in size. Further: potency means the concentration at half of the fitted maximal effect. The method, boiled down:
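Cytotoxicity counter screen: CellTiter-Glo luminescence (30 min, room temperature) measured in the SBE-bla HEK 293T reporter wells after 5 hr compound treatment at 37 C and the 2 hr substrate step.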

Experiment [7] concerns the target Thyrotropin-releasing hormone receptor (Homo sapiens) (UniProt P34981). The experiment can be described thus: qHTS assay to identify small molecule antagonists of the thyrotropin-releasing hormone receptor (TRHR) signaling pathway (AID 1346877; active means well fitted inhibition curve with a large enough effect in the repeat runs, not every such curve was filed as active; further: potency means the concentration at half of the fitted maximal effect). Summed up:
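TRHR-expressing HEK293 cells were seeded, cultured 18 h at 37 °C, then loaded with calcium dye for 2 h. Compounds were pre-incubated 5 min at room temperature before 1 nM TRH (final) was added, and kinetic fluorescence was recorded for 3 min.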

Experiment [8] has the same target. The experiment can be described thus: qHTS assay to identify small molecule agonists of the thyrotropin-releasing hormone receptor (TRHR) signaling pathway (AID 1346891; calls by dose curve; further: series mostly up to about 58 µM). Summed up:
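HEK293 cells expressing TRHR plated 18 h at 37 C/5% CO2, calcium dye-loaded 2 h at 37 C, then compound added (agonist mode); kinetic calcium fluorescence read 3 min at 1 s intervals; 15 concentrations in triplicate.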

Experiment [9] is described as follows: qHTS assay to identify small molecule agonists of the progesterone receptor (PR) signaling pathway - cell viability counter screen (AID 1346799; calls by dose curve; further: nearly all actives have a fitted effect of over 45% in size; further: potency means the concentration at half of the fitted maximal effect). Summed up: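 Counter screen in the PR-UAS-bla HEK293T wells (2% charcoal-stripped FBS, 16 h compound exposure at 37 C) after the bla read. CellTiter-Glo added, 30 min at room temperature, luminescence read as cell viability.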

The nature of experiment [10]: qHTS assay to identify small molecule agonists of the TGF-beta/Smad signaling pathway (AID 1346859; active means well fitted activation curve with a large enough effect in the signal ratio in the repeat runs, not every such curve was filed as active; the % refers to the signal ratio; further: potency means the concentration at half of the fitted maximal effect; on activation: series mostly up to about 77 µM). Summed up:
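SBE-bla HEK293T cells plated overnight, then compound exposure for 5 h at 37 C. Beta-lactamase reporter read with LiveBLAzer B/G FRET substrate after 2 h at room temperature, fluorescence at 405 nm excitation, 460/530 nm emission.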

25 molecules from PubChem BioAssay (Tox21) can be followed below.

Several values for one entry are separate records, joined by “and”; a condition that tells them apart may be missing. Identical values can stand only once. Records with an inconclusive call do not appear. Where a structure was tested more than once in an assay, its records may differ in their call. Activity calls are given as the source filed them. Unless noted, the call rests on the fitted dose curve; in most records, active means well fitted curve in the direction sought with a large enough effect in the repeat runs; inconclusive means weak or mixed curves; inactive means no such curve, though single readings can be large; an effect the other way counts as inactive or inconclusive.

Thyrotropin-releasing hormone receptor (Homo sapiens), sequence (P34981 whole entry, looked up): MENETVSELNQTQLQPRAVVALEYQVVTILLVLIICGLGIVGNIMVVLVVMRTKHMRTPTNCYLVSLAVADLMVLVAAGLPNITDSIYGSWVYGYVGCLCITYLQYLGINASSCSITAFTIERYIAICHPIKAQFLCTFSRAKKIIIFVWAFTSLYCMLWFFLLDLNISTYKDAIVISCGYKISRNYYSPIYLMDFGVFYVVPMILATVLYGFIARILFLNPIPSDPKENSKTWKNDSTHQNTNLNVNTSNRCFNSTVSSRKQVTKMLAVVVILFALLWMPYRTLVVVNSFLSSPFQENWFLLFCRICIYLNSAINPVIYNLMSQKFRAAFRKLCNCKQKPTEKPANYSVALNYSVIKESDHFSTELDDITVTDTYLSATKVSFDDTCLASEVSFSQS
Progesterone receptor (Homo sapiens), sequence (P06401 whole entry, looked up): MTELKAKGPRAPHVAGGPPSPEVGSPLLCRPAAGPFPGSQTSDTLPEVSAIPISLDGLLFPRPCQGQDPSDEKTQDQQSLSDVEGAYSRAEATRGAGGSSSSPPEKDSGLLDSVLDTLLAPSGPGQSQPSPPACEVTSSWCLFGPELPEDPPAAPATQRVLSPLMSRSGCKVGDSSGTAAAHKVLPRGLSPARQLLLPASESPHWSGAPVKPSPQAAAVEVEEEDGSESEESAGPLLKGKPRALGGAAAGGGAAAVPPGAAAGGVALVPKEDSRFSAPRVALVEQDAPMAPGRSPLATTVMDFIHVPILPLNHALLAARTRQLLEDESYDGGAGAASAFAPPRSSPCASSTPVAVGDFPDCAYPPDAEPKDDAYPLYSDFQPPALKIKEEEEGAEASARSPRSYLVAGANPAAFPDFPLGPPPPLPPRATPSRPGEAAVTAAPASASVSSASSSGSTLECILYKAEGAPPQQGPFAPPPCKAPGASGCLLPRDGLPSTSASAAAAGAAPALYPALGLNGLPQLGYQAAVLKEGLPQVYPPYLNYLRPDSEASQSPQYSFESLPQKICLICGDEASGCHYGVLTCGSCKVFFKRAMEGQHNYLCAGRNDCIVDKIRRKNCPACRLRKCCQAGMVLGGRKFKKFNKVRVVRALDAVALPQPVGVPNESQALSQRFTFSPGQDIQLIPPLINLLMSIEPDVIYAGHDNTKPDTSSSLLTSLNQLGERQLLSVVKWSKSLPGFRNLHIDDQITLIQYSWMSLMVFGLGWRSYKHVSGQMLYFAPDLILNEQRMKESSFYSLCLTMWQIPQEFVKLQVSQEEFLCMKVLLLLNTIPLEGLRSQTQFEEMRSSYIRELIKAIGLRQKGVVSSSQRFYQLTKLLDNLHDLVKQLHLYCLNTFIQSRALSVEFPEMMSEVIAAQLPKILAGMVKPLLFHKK

For the molecule `CC(C)=CC1C(C(=O)OCN2C(=O)C3=C(CCCC3)C2=O)C1(C)C` (centres undefined), the Potency entry in experiment [1], in experiment [2], in experiment [3], in [4], in [5] and in experiment [6] was “inactive” throughout. For the same molecule, the Potency entry in experiment [7] is “inactive”. Also, the molecule was called inactive in [8].

Regarding `CCOS(=O)(=O)OCC`, the Potency entry in [1], in experiment [2], in experiment [3], in experiment [9], in [5] and in [6] was “inactive” each time. For the same molecule, the Potency result in experiment [10] and in [7] was “inactive” in each case. The outcome in experiment [8] was inactive.

Regarding `CC1(C)Cc2cccc(O)c2O1`, the Potency entry in [1], in [2], in [3], in experiment [4], in experiment [9] and in experiment [5] was “inactive” in each case. Also, the Potency result in experiment [6], in experiment [10] and in [7] was “inactive” throughout. Also, in [8], the molecule was classed as inactive.

In the case of `S=c1[nH]c2ccccc2[nH]1`, the Potency result in [1], in experiment [2], in experiment [9], in experiment [5], in experiment [6] and in experiment [10] was “inactive” each time. Also, the Potency result in experiment [7] was “inactive”. Further, the Potency in [3] is 30.7 µM (active). Moreover, the result in experiment [8] was inactive.

Consider `CNC(=O)CSP(=S)(OC)OC`, for which the Potency result in experiment [1], in experiment [2], in experiment [3], in [9], in [5] and in experiment [6] was “inactive” throughout. In addition, the Potency entry in experiment [10] and in experiment [7] was “inactive” throughout. The outcome in experiment [8] was inactive.

Regarding `C[N+](C)(C)CC(=O)[O-]`, the Potency result in [1], in [2], in [3], in [9], in experiment [5] and in experiment [6] was “inactive” throughout. Besides, the Potency entry in [10] is “inactive”.

In the case of `CCNc1nc(Cl)nc(NC(C)(C)C#N)n1`, the Potency result in [1], in [2], in experiment [3], in [9], in experiment [5] and in experiment [6] was “inactive” in each case. Moreover, the Potency entry in experiment [10] was “inactive”.

Consider `C[N+](C)(C)C`, for which the Potency entry in [1], in experiment [2], in [3], in experiment [4], in experiment [9] and in experiment [5] was “inactive” throughout. Also, the Potency entry in experiment [6], in [10] and in experiment [7] was “inactive” each time. Also, the result in experiment [8] was inactive.

Consider `CC(C)=CC1C(C(=O)OCc2cccc(Oc3ccccc3)c2)C1(C)C` (centres undefined), for which the Potency entry in [1], in experiment [2], in experiment [3], in [4], in experiment [9] and in [5] was “inactive” throughout. In addition, the Potency entry in experiment [6], in experiment [10] and in experiment [7] was “inactive” in each case. Besides, the molecule was classed as inactive in [8].

For `CCCCCCCCCc1ccc(O)cc1`, the Potency entry in experiment [1], in experiment [2], in [4], in experiment [9], in experiment [5] and in experiment [6] was “inactive” throughout. The Potency entry in experiment [10] and in experiment [7] was “inactive” in each case. The Potency in [3] was 27.6 µM (active) and 61.1 µM (active). Besides, in experiment [8], the call was inactive.

With `O=P(OCCCl)(OCCCl)OCCCl`, the Potency entry in experiment [1], in experiment [2], in [3], in experiment [9], in [5] and in [6] was “inactive” each time. Also, the Potency entry in [10] and in experiment [7] was “inactive” each time. Further, the molecule was called inactive in [8].

In the case of `CC1CC(=O)O1` (centres undefined), the Potency entry in experiment [1], in experiment [2], in experiment [3], in [9], in experiment [5] and in [6] was “inactive” in each case. Besides, the Potency result in experiment [10] is “inactive”.

Turning to `Clc1ccc(C(Cl)(Cl)Cl)cc1`, the Potency result in [1], in [2], in experiment [3], in experiment [4], in experiment [9] and in experiment [5] was “inactive” in each case. The Potency result in experiment [6], in experiment [10] and in [7] was “inactive” each time. Besides, in experiment [8], the outcome was inactive.

Turning to `CCCCC(C#N)(Cn1cncn1)c1ccc(Cl)cc1` (centres undefined), the Potency entry in experiment [1], in experiment [2], in experiment [9], in experiment [5], in experiment [6] and in experiment [10] was “inactive” in each case. In experiment [7], the Potency result was “inactive”. For the same molecule, in experiment [3], the Potency was 30.5 µM (active). In addition, the call in experiment [8] was inactive.

For the molecule `Cc1ccc(N=CN(C)C=Nc2ccc(C)cc2C)c(C)c1`, the Potency entry in experiment [1], in experiment [2], in [3], in [9], in [5] and in experiment [6] was “inactive” in each case. Besides, the Potency entry in experiment [10] and in experiment [7] was “inactive” each time. Moreover, the outcome in experiment [8] was inactive.

In the case of `ClC(Cl)(Cl)c1ccccc1`, the Potency entry in experiment [1], in [2], in experiment [3], in [9], in experiment [5] and in experiment [6] was “inactive” each time. Further, in experiment [10], the Potency result was “inactive”.

`[CH3][Sn]([Cl])([Cl])[Cl]`: the Potency entry in experiment [1], in [2], in experiment [3], in experiment [9], in [5] and in experiment [6] was “inactive” throughout. The Potency result in experiment [10] and in experiment [7] was “inactive” each time. Besides, the molecule was classed as inactive in experiment [8].

Turning to `CCC/C=N/O`, the Potency entry in experiment [1], in experiment [2], in experiment [3], in [9], in [5] and in experiment [6] was “inactive” each time. In addition, the Potency entry in [10] and in experiment [7] was “inactive” each time. The call in experiment [8] was inactive.

Turning to `CCCCOCCOC(C)=O`, the Potency entry in experiment [1], in [2], in experiment [3], in experiment [9], in experiment [5] and in experiment [6] was “inactive” each time. Further, the Potency entry in experiment [10] and in [7] was “inactive” each time. For the same molecule, the result in experiment [8] was inactive.

Consider `N#CC(c1ccccc1)c1ccccc1`, for which the Potency result in [1], in experiment [2], in [3], in experiment [9], in experiment [5] and in experiment [6] was “inactive” throughout. Also, the Potency entry in experiment [10] and in [7] was “inactive” in each case. Further, in experiment [8], the molecule was called inactive.

As to `O=C1C(Cl)=C(Cl)C(=O)c2ccccc21`, the Potency was 43.4 µM (active) and 61.1 µM (active) in experiment [1]; 48.6 µM (active) in experiment [3]; 61.3 µM (active) and 61.1 µM (active) in [4]; 61.1 µM (active) in experiment [9]; 49.1 µM (active) and 49 µM (active) in experiment [5]; 49.1 µM (active) and 43.6 µM (active) in experiment [6]. The Potency in experiment [7] was 21.4 µM (active) and 21.3 µM (active). Also, the Potency result in experiment [2] is “inactive”. In addition, the result in [8] was inactive.

For `CNC(=O)Oc1cccc2c1OC(C)(C)C2`, the Potency result in experiment [1], in [2], in experiment [3], in [4], in [9] and in experiment [5] was “inactive” throughout. In addition, the Potency entry in experiment [6], in experiment [10] and in experiment [7] was “inactive” in each case. In experiment [8], the molecule was called inactive.

For the molecule `Oc1ccc(Cl)cc1Cl`, the Potency entry in experiment [1], in experiment [2], in experiment [3], in [4], in experiment [9] and in experiment [5] was “inactive” in each case. Further, the Potency result in experiment [6] and in experiment [7] was “inactive” throughout. The Potency in experiment [10] is 48.6 µM (active) and inactive. Further, in experiment [8], the result was inactive.

Turning to `NC(=O)CN1CCCC1=O`, the Potency result in experiment [1], in [2], in experiment [3], in [9], in experiment [5] and in experiment [6] was “inactive” each time. Besides, the Potency result in experiment [10] and in experiment [7] was “inactive” in each case. In addition, in [8], the call was inactive.

`O=NN1CCOCC1`: the Potency result in [1], in experiment [2], in experiment [3], in [4], in experiment [9] and in experiment [5] was “inactive” each time. The Potency entry in experiment [6], in experiment [10] and in experiment [7] was “inactive” each time. The outcome in experiment [8] was inactive.
